COUP-TFII inh: NR2F2 transcriptional activity inhibitors, primary screen, cell-based, luciferase reporter, HEK293T, luminescence. HEK293T NGFI-A luciferase reporter. inhibition, % at 8.6 µM. COUP transcription factor 2 (Homo sapiens), P24468. 370,000 compounds, 0.7% hits;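 active = inhibition above a per-plate cutoff, mean inhibition of test wells between control levels plus 3 SD, cut at about 38% in these data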;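 note: cells cotransfected with COUP-TFII expression vector driving the NGFI-A reporter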
697 NFkB inh: inhibitors of PMA/ionomycin-induced NF-kB reporter, 697 cells, primary screen, B-cell NF-kB inhibitor project, cell-based, luminescence, uHTS; inhibition, % at 4 µM; 697 B-cell NF-kB luciferase reporter, 16 h; 330,000 compounds, 0.33% hits; in the data active = inhibition above about 35%
GalR3 antag: GalR3 antagonists in HEK293 cells, primary screen, cell-based, fluorescence readout; 360,000 compounds, 0.44% hits; inhibition, % at 3 µM; HEK293 GalR3-CNG cAMP membrane potential fluorescence; galR3 body fused to GalR1 C-terminus;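 active = inhibition above the screen-wide average plus 3 SD, cut at about 13% in these data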;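 note: forskolin and galanin both at EC90 stimulate the cells; cAMP rise reported by CNG channel membrane potential dye signal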
Target sequence (O60755 1-299 limits assumed): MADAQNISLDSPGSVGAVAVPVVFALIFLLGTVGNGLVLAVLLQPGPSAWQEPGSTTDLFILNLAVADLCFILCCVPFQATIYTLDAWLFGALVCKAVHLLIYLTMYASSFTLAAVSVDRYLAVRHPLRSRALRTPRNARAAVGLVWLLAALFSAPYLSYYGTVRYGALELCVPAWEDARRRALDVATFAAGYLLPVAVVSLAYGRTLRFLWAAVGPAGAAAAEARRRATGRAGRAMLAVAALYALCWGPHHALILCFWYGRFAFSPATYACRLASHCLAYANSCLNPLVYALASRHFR
Jurkat NFkB inh: inhibitors of induced NF-kB luciferase reporter, primary screen, TCR NF-kB activation inhibitor project, cell-based, luminescence, uHTS. inhibition, % at 4 µM. 330,000 compounds, 0.53% hits. AID 435003, 2010. Jurkat, PMA/ionomycin-induced NF-kB luciferase reporter; in the data active = inhibition above about 50%
Gli-Sufu antag: Gli-Sufu pathway antagonists, primary screen, luciferase luminescence, Sufu-KO-LIGHT cells, uHTS | Sufu-KO-LIGHT fibroblasts, Gli luciferase reporter luminescence | inhibition, % at 5 µM | 340,000 compounds, 0.74% hits | AID 588413, 2011;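 active = inhibition above about 55%, limit read from the data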
697 NFkB conf: PMA/ionomycin-induced NF-kB reporter inhibitors, 697 retest, confirmation, B-cell NF-kB inhibitor project, cell-based, luminescence, single concentration | shares compounds with 697 NFkB inh | 697 B-cell NF-kB luciferase, 16 h | inhibition, % at 4 µM | 2,000 compounds, 35% hits | AID 449746, 2010; in the data active = inhibition mostly above about 28%, no sharp cut-off; inactive = mostly below about 22%
Numbers stand for hits; 0 = inactive; - = not tested or not shown. A selection: hits, their analogues and other compounds. The true share with any hit is near 2%.

SMILES	COUP-TFII inh	697 NFkB inh	GalR3 antag	Jurkat NFkB inh	Gli-Sufu antag	697 NFkB conf
CCOc1ccc(NC(=O)CSc2nnc(-c3n[nH]c4c3CCC4)n2N)cc1	0	-	-	-	-	-
CN(CCO)C1CN(Cc2cn(Cc3ccccc3C(F)(F)F)nn2)S(=O)(=O)C1 (stereo not given)	0	-	-	-	-	-
O=C(NCCN1C(=O)C2C3C=CC(C3)C2C1=O)c1cc(Cl)cc(Cl)c1 (stereo not given)	0	-	-	-	-	-
CC1(C)CC(=O)C(N=Nc2cccc(S(=O)(=O)N3CCOCC3)c2)=C(O)C1	0	38	0	0	0	0
Nc1ccccc1SCC(=O)Nc1nc(-c2ccccc2)cs1	0	46.7	0	0	0	40.3
CC(C)(C)c1ccc(COC(=O)Nc2ccc(F)cc2)cc1	0	0	0	0	0	-
CC(C)N(C(N)=NC(=O)OCc1ccccc1)C(C)C	0	-	-	-	-	-
COc1ccc(CN2CCc3ccccc3C2)c(OC)c1	0	0	0	0	0	-
S=C(Nc1ccc(Cl)cc1)NC1CC2CCCC(C1)N2C1CC1 (stereo not given)	0	0	0	0	0	-
CCOc1ccc(-c2c(=O)n(OCc3ccccn3)c3ccccc3[n+]2[O-])cc1	0	0	0	0	0	-
CCCCOC(=O)c1ccc(NC(=O)Nc2ccc(OC)c(OC)c2)cc1	0	0	0	0	0	-
C[C@H]1[C@@H](NC(=O)C2CCOC2)CC[C@@]23CCCN2C(=O)CCC[C@@H]13 (stereo not given in full)	0	-	-	-	-	-
Cc1cc(=O)[nH]c(N/N=C/c2cccc([N+](=O)[O-])c2)n1	0	0	0	0	-	-
Cc1ccc(Nc2nc(=O)c3cccnc3s2)c(Br)c1	0	0	0	0	0	0
CCOc1cc(/C=C2\N=C(SC(C)C(N)=O)N(c3ccc(OC(F)F)cc3)C2=O)ccc1O (stereo not given)	0	41	0	0	0	0
CCn1c(=O)cc(SCC(=O)N2CCN(C(=O)c3ccco3)CC2)c2ccccc21	0	53	0	0	0	38
Cc1ccc(C(=O)Nc2cccc(C(=O)NCc3ccccc3)c2)o1	0	36	0	0	0	0
COc1ccc(NC(=O)c2cc3c(Cl)nc4ccccc4c3s2)cc1OC	0	44	0	0	0	39
C[n+]1cn(CC(O)COCc2ccccc2)c2ccccc21 (stereo not given)	0	0	0	0	0	-
CCCCCN1CCCCC(NC(=O)c2c(F)cccc2F)C1=O (stereo not given)	0	-	-	-	-	-
COc1cc(/C=C/c2ccc3cccc(O)c3n2)cc(Cl)c1OC	0	0	0	0	0	0
CC(=O)/C(C#N)=C1\NC(=O)C(Cc2ccc(C)c(C)c2)S1 (stereo not given)	0	0	0	0	0	0
CCCC/C=C1/[C@H](c2ccccc2)N(C)C2=N[C@@H](c3ccccc3)CC(=O)N21	0	-	-	-	-	-
COc1cc(/C=C/c2nc(N)nc(-c3ccccc3O)n2)cc(OC)c1OC	0	36.0	0	0	0	0
O=C(Nc1ccc(F)cc1)C1CCC(CNc2c(N3CCCCC3)c(=O)c2=O)CC1 (stereo not given)	0	38	0	0	0	0
SMILES	COUP-TFII inh	697 NFkB inh	GalR3 antag	Jurkat NFkB inh	Gli-Sufu antag	697 NFkB conf
COc1ccccc1N(Cc1ccccc1)S(=O)(=O)c1cccc(C(=O)Nc2cc(C)ccn2)c1	0	0	0	0	0	0
CCn1c(SCC(=O)Nc2ccc(-c3nc4ccc(C)cc4s3)cc2)nnc1-c1ccccc1	-	0	-	0	-	0
CC(C)Oc1cccc(C(=O)C2CCCN(Cc3cnn(C(C)C)c3)C2)c1 (stereo not given)	0	0	0	0	0	-
CCOC(=O)C1=C(N)n2c(s/c(=C\c3cccnc3)c2=O)=C(C(=O)OC)C1c1cccnc1 (stereo not given)	0	37.2	0	0	0	0
CCn1cc(C(=O)O)c(=O)c2cnc(N3CCN(C(=S)NC(=O)c4ccc(Cl)cc4)CC3)nc21	-	38	-	0	0	0
COc1ccc2c(c1)CCCN2C(=O)C1CCCN(S(=O)(=O)c2c(C(C)C)cc(C(C)C)cc2C(C)C)C1 (stereo not given)	0	-	-	-	-	-
OC[C@H]1CC[C@@H]2O[C@H](CCc3ccc(-c4ccc(F)cc4)cc3)[C@H](n3cc(C4CC4)nn3)C[C@@H]2O1	0	-	-	-	-	-
CN(C)C(=O)CCc1nc(-c2ccc(C(C)(C)C)cc2)no1	0	81	0	0	0	77
Fc1ccc(-c2noc(-c3ccc4c(c3)CCO4)n2)cc1	0	0	0	0	0	0
Cc1oc(-c2ccc(Cl)cc2)nc1CN1CCC(C(=O)N2CCc3ccccc3C2)CC1	-	0	-	0	0	-
CC1Cc2ccccc2N1S(=O)(=O)c1cnc(Cl)c(Br)c1 (stereo not given)	0	40	0	0	0	35
O=C(NC1=NCCS1)c1cc(Cl)ccc1Cl	0	0	0	0	0	-
Cc1cc(OCC(=O)NC2CC2)c2c(C)c(C)c(=O)oc2c1	0	36	0	0	0	29
O=C(/C=C/Nc1ccc(F)cc1F)c1ccco1	0	0	0	0	0	-
CCOC(=O)N1CCC(N2CCN(S(=O)(=O)c3ccc([N+](=O)[O-])cc3)CC2)CC1	0	35	0	0	0	0
Cc1ccc2c(c1)cc(C(=O)NCc1ccccc1)n2C	0	0	0	0	0	0
CCCc1c(C(=O)N/N=C(\C)c2ccccc2O)nnn1-c1nonc1N	0	-	0	-	-	-
CC1CCN(c2nc(-c3ccccc3O)nc3ccccc23)CC1	0	0	0	0	0	-
Cc1ccc(NC(=O)c2ccc(CNc3c(N4CCC(C)CC4)c(=O)c3=O)cc2)cc1	0	50	0	0	0	0
O=C(CCc1ccccc1)NNC(=O)Cc1ccc(Cl)cc1	0	0	0	0	0	-
COC(=O)[C@]12C[C@H](CC(=O)NCc3ccccc3)C(=O)N(Cc3ccco3)C1=C[C@H](C(C)(C)C)O[C@@H]2C	0	-	-	-	-	-
Cc1cc(C)c(-c2csc(NC(=O)c3n[nH]c(=O)c4ccccc34)n2)c(C)c1	0	0	0	0	0	0
COc1ccc(CN2CCC(CNC(=O)NC3CCCC3)CC2)cc1	0	-	-	-	-	-
C/C=C/C=C/C(=O)N1C[C@H](C)N(C)C[C@H]1C	0	-	-	-	-	-
CC(=O)c1ccc(N=Nc2ccc(C)cc2)cc1	0	0	0	0	0	0
O=C(OCC(=O)N1CCN(C(=O)COC(=O)c2ccc(O)cc2O)CC1)c1ccc(O)cc1O	0	39	0	0	0	0
Cc1cccc(-c2cccc3c4c([nH]c23)[C@@H]2C[C@H]3[C@@H](C(=O)N2CC4)[C@H](C)ON3C)c1	0	-	-	-	-	-
COc1ccc(-c2noc(CCC(=O)NCCCN3CCN(c4ccc(F)cc4)CC3)n2)cc1	0	0	0	0	0	-

High-throughput results deposited in PubChem by several laboratories.
